# Test results reported in the supplement of paper PMC10849652.
# Of roughly 7,900 targets only a part is listed; those with a hit were picked by preference. About 0.6% of all pairs of compound and target were hits. Unmarked numbers belong to inactive results.
# Experiments:
# Experiment in all cases: log2 fold change, soluble protein after heating vs DMSO (PISA); higher = thermal stabilisation; K562 cells, 10 uM, 30 min; active = over 0.2 and 3.5 SD of the protein, either way, in both replicates (recomputed)
# bafetinib = compound: Cc1ccc(NC(=O)c2ccc(CN3CC[C@H](N(C)C)C3)c(C(F)(F)F)c2)cc1Nc1nccc(-c2cncnc2)n1 [bafetinib]
# In short: (§1)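 Values are thermal stability changes relative to control samples and are taken from duplicates. They are stated as log2 fold changes. Before quantification by TMTpro 16plex LC-MS/MS with equalised channel sums, K562 cells at 2×10^6 cells/mL were treated with 10 μM compound for 30 min, heated in aliquots for 3 min across 48°C-58°C, pooled, extracted in PBS with 0.5% NP-40 at 4°C, and centrifuged at 21,000xg for 90 min to give the soluble supernatant.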
# [1] = compound: Cc1cccc(CC(=O)N2CCc3c2ccc(-c2cn(C)c4ncnc(N)c24)c3F)n1
# In short: as §1
# nilotinib = compound: Cc1cn(-c2cc(NC(=O)c3ccc(C)c(Nc4nccc(-c5cccnc5)n4)c3)cc(C(F)(F)F)c2)cn1 [nilotinib]
# In short: as §1
# [2] = compound: Cc1nc(Nc2n[nH]c3c2CN(C(=O)N[C@H](CN(C)C)c2ccccc2)C3(C)C)c2sccc2n1
# In short: as §1
# dasatinib = compound: Cc1nc(Nc2ncc(C(=O)Nc3c(C)cccc3Cl)s2)cc(N2CCN(CCO)CC2)n1 [dasatinib]
# In short: as §1
# [3] = compound: Cc1ncc(-c2ccnc(Nc3ccc(S(C)(=O)=O)cc3)n2)n1C(C)C
# In short: as §1
# [4] = compound: Cn1cc(-c2ccc3c(c2)CCN3C(=O)Cc2cccc(C(F)(F)F)c2)c2c(N)ncnc21
# In short: as §1
# [5] = compound: Cn1cc(-c2ccc3nnc(C(F)(F)c4ccc5ncccc5c4)n3n2)cn1
# In short: as §1
# tipifarnib = compound: Cn1cncc1[C@@](N)(c1ccc(Cl)cc1)c1ccc2c(c1)c(-c1cccc(Cl)c1)cc(=O)n2C [tipifarnib]
# In short: as §1
# mubritinib = compound: FC(F)(F)c1ccc(/C=C/c2nc(COc3ccc(CCCCn4ccnn4)cc3)co2)cc1 [mubritinib]
# In short: as §1
# Sequence of UniProt P39656 (P39656 whole entry, looked up): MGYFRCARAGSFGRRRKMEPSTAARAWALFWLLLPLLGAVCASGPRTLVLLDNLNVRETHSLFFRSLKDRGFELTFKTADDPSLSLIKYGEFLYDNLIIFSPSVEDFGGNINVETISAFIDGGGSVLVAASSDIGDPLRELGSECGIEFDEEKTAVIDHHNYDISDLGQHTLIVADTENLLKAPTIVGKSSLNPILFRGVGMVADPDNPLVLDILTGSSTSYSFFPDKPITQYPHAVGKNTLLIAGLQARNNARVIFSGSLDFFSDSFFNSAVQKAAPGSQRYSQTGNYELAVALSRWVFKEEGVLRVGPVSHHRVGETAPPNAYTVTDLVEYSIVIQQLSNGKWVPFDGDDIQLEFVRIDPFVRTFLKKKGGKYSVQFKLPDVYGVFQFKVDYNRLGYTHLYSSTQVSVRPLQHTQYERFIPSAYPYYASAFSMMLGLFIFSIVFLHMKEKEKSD
# Sequence of UniProt Q9H4H8 (Q9H4H8 whole entry, looked up): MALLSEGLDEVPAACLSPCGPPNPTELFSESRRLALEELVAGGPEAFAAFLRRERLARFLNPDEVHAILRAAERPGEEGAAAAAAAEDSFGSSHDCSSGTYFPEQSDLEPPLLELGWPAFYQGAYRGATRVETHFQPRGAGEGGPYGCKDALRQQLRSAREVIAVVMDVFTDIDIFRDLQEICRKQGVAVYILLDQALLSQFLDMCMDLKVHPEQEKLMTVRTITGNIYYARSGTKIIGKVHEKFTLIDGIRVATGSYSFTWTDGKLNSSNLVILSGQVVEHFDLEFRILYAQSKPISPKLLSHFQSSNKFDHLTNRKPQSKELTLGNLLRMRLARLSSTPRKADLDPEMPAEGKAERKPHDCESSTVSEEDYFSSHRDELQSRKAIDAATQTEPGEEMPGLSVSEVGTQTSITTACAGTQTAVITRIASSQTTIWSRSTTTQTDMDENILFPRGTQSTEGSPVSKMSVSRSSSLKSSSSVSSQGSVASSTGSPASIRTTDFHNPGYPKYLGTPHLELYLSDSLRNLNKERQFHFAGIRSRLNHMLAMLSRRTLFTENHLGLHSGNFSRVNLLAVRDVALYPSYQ
# Sequence of UniProt Q6UX04 (Q6UX04 whole entry, looked up): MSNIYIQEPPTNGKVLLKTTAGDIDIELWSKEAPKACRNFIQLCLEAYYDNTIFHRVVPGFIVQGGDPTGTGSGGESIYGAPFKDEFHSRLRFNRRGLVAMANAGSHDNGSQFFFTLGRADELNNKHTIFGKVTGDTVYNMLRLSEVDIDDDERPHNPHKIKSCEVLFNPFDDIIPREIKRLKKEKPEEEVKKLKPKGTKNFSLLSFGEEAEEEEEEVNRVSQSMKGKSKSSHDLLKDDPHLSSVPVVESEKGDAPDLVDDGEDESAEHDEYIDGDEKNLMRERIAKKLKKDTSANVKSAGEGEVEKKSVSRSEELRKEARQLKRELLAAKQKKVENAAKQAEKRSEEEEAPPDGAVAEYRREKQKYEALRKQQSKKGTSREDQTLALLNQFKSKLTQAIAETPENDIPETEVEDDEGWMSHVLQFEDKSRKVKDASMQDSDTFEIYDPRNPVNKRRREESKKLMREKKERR
# Sequence of UniProt Q99848 (Q99848 whole entry, looked up): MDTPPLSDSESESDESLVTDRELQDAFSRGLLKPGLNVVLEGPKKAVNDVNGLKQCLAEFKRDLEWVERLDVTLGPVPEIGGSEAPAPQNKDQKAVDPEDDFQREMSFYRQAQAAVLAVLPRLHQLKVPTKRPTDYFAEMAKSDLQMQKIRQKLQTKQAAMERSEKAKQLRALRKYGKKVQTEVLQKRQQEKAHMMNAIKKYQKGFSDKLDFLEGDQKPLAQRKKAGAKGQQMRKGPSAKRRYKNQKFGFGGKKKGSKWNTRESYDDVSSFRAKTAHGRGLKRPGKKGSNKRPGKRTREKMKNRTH
# Sequence of UniProt P98173 (P98173 whole entry, looked up): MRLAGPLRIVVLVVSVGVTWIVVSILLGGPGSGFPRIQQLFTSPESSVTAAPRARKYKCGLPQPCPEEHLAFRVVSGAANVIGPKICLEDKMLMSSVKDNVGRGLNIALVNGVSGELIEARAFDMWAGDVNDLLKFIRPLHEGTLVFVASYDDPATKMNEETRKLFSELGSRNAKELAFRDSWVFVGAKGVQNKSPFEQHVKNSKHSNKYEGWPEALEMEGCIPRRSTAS
# Sequence of UniProt P60842 (P60842 whole entry, looked up): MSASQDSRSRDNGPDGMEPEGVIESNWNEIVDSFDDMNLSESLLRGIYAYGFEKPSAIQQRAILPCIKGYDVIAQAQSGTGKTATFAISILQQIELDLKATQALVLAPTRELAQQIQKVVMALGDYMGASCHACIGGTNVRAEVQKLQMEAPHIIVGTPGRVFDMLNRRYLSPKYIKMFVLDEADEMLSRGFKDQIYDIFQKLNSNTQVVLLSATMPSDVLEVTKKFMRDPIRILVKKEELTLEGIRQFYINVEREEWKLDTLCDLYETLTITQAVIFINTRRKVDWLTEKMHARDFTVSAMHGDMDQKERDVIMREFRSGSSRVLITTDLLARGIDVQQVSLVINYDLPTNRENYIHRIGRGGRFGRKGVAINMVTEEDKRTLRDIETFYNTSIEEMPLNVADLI
# Sequence of UniProt O75477 (O75477 whole entry, looked up): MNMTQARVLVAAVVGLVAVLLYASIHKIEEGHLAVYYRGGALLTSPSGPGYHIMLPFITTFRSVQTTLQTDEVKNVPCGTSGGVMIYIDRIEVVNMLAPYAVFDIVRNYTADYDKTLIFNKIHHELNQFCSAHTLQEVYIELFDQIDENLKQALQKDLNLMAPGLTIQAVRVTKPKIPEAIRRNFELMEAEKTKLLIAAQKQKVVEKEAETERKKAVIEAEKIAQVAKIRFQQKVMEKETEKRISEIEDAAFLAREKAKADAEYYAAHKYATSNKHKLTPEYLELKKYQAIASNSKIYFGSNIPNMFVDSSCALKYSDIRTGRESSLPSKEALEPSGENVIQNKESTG
# Sequence of UniProt Q9BU89 (Q9BU89 whole entry, looked up): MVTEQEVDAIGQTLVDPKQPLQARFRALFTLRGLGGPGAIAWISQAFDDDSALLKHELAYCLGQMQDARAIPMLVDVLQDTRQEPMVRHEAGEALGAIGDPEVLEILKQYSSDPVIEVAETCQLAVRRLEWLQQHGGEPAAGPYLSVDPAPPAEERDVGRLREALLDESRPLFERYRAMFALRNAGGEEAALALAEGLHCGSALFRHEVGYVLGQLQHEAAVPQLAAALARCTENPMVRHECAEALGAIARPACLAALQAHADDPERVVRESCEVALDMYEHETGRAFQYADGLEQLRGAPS
# Sequence of UniProt Q8NBA8 (Q8NBA8 whole entry, looked up): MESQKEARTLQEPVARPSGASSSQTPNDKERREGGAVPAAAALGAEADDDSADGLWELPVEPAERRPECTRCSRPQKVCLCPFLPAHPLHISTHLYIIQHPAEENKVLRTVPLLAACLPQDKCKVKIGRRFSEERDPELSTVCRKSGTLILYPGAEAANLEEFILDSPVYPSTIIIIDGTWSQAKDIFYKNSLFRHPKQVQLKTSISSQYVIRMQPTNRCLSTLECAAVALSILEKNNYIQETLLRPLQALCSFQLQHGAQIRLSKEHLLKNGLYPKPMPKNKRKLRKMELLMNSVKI
# Sequence of UniProt P06730 (P06730 whole entry, looked up): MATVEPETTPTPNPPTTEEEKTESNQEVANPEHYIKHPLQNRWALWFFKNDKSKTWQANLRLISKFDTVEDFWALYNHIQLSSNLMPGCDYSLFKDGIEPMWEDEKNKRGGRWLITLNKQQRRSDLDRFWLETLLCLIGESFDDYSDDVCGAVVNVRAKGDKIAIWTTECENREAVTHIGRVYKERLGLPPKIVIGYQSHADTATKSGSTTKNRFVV
# Sequence of UniProt Q9UER7 (Q9UER7 whole entry, looked up): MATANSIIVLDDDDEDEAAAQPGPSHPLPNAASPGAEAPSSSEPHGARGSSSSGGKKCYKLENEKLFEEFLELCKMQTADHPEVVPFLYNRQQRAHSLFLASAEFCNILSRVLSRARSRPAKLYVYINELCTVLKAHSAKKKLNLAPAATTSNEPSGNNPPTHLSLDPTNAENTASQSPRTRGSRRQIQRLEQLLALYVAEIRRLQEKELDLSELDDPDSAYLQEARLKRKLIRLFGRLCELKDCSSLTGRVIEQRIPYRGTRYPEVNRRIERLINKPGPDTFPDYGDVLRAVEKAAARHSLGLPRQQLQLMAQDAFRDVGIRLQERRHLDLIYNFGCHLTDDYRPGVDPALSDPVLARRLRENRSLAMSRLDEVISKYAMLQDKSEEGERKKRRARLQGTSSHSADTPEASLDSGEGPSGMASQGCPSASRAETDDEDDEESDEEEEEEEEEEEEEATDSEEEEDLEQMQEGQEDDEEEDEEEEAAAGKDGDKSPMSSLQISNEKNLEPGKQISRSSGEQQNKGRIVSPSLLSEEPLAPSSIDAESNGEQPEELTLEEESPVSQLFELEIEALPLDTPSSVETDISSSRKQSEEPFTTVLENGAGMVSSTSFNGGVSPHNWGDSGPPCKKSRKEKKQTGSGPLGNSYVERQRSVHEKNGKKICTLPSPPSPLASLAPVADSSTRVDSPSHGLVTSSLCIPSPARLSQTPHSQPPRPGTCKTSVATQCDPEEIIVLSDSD
# Sequence of UniProt O00148 (O00148 whole entry, looked up): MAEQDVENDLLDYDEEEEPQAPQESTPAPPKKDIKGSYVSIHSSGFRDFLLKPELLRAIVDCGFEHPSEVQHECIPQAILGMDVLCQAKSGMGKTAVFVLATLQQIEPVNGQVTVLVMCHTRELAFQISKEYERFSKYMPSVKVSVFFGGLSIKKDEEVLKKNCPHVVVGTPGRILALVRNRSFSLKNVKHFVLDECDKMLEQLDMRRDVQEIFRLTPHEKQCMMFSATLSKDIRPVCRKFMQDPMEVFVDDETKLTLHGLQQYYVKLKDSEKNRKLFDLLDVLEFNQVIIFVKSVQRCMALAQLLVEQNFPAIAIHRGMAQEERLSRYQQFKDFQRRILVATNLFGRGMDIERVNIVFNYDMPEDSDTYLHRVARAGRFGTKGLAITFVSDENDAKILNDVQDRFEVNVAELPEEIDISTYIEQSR
Target,log2 fold change (bafetinib),log2 fold change [1],log2 fold change (nilotinib),log2 fold change [2],log2 fold change (dasatinib),log2 fold change [3],log2 fold change [4],log2 fold change [5],log2 fold change (tipifarnib),log2 fold change (mubritinib)
DDX4 (UniProt Q9NQI0),0.244,-0.511,-0.172,-0.187,0.107,-0.068,-0.217,0.052,0.268,-0.484
DDX39A (UniProt O00148),0.001,0.014,-0.017,-0.278 (active),-0.134,-0.218,-0.018,-0.007,0.079,-0.182
DHPS (UniProt M0R1T2),0.081,,,,,,,,,
FAM83D (UniProt Q9H4H8),-0.022,0.145,-0.069,-0.088,-0.241,0.016,-0.073,-0.027,-0.107,0.023
DDB1 isoform 2 (UniProt Q16531),-0.286,-0.094,,,,,,,,
FAM3A (UniProt P98173),-0.027,0.023,0.007,-0.044,0.036,-0.001,0.031,-0.03,0.042,0
DNAJB1 (UniProt P25685),-0.026,0.013,-0.042,-0.058,-0.064,0.026,0.035,0.02,-0.026,0.01
DNTTIP2 (UniProt Q5QJE6),0.148,-0.05,0.064,-0.02,0.148,-0.29,-0.104,-0.035,0.256,-0.074
ERCC2 (UniProt P18074),0.094,0.061,-0.014,-0.175,-0.185,-0.022,0.05,0.01,-0.062,0.114
CYP51A1 (UniProt Q16850),0.02,-0.019,0.156,-0.03,0.092,-0.016,-0.016,-0.143,1.27 (active),0.047
DAXX (UniProt Q9UER7),-0.119,-0.089,0.055,-0.106,-0.034,0,0.061,-0.016,0.034,
CTU1 (UniProt Q7Z7A3),-0.024,0.067,-0.062,-0.03,-0.145,-0.03,0.035,0.02,-0.043,0.067
EXOC5 (UniProt O00471),-0.016,0.061,-0.109,-0.258,-0.1,-0.078,0.022,0.026,-0.076,0.039
EIF4A1 (UniProt P60842),0.032,0.014,-0.135,-0.063,-0.114,-0.047,0.036,-0.022,-0.058,-0.08
DNAH5 (UniProt Q8TE73),-0.065,-0.084,-0.006,0.015,0.085,-0.015,0,-0.06,0.267,0.032
ESS2 (UniProt Q96DF8),-0.186,-0.07,0.013,-0.048,0.011,0.019,-0.061,-0.081,0.038,0.008
DHCR7 (UniProt Q9UBM7),0.428 (active),-0.005,-0.282,-0.005,-0.109,0.05,0.257,-0.016,-0.167,0.166
EIF4E isoform 2 (UniProt P06730),0.012,0.05,0.199,-0.072,0.013,0.272,0.125,0.082,-0.029,0.045
CYBA (UniProt P13498),-0.24 (active),-0.06,0.01,0.034,-0.077,0.026,0.002,0.004,0,0.006
DDOST (UniProt P39656),-0.035,-0.001,-0.005,0.033,0.016,-0.039,-0.04,0,0.047,-0.022
CUTA isoform 2 (UniProt O60888),-0.148,0.1,0.016,0.016,0,-0.01,0.07,0.09,0.123,0.028
CWC27 (UniProt Q6UX04),-0.147,-0.059,-0.058,-0.094,-0.087,0.132,0.056,0.022,-0.146,0.109
ERLIN1 (UniProt O75477),0.041,0.094,-0.153,0.032,-0.031,0.004,-0.11,0.002,0.026,-0.053
EFL1 (UniProt Q7Z2Z2),-0.043,-0.014,-0.147,-0.052,-0.077,0.003,0.021,0.028,-0.026,-0.109
DTWD2 (UniProt Q8NBA8),-0.023,-0.008,0.065,-0.019,0.126,0.022,0.215,0.096,-0.071,-0.087
DDX5 (UniProt P17844),0.272,0.018,0.166,-0.092,-0.19,0.076,0.029,0.046,-0.155,0.326
DOHH (UniProt Q9BU89),0.653 (active),0.008,0.035,-0.169,0.013,-0.054,-0.089,0.022,0.014,0.03
EBNA1BP2 (UniProt Q99848),0.312,-0.114,0.114,-0.089,0.226,-0.004,-0.499,-0.176,0.134,-0.124
F5 (UniProt P12259),-0.076,-0.02,0.021,0.019,0.05,0.023,0.072,0.111,0.153,-0.089
